# Results as given in paper PMC7862700, “An all-to-all approach to the identification of sequence-specific readers for epigenetic DNA modifications on cytosine”.
# How the values were obtained:
# Assay in all cases: DAPPL (digital affinity profiling via proximity ligation, sequencing); 10 mM Tris-HCl pH 7.5, 50 mM NaCl, 1 mM DTT, 4% glycerol, room temperature, 30 min; GST-TFs on glutathione beads, 16-mer random dsDNA library, 0.1% formaldehyde crosslink after washing; high values mean tight binding
# Conditions in all cases: protein: recombinant; tags: N-terminal GST; dsDNA, one strand shown
# ELK1 = biological target: T1, ELK1 (Homo sapiens, UniProt P19419 1-428)
# T1 sequence: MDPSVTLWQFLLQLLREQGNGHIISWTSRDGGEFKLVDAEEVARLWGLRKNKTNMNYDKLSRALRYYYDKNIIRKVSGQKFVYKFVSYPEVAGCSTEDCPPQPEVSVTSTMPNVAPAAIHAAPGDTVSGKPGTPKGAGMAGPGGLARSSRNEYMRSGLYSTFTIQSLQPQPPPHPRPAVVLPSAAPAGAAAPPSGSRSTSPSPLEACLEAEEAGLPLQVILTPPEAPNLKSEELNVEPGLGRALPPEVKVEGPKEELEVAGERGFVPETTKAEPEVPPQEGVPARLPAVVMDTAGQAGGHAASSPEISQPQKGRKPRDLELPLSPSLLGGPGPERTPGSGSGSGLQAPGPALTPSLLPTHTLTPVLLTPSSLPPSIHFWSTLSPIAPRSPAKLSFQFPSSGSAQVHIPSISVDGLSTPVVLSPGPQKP
# Summary of the method: (§1)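 Binding signal is each hexamer's read frequency for a factor divided by its frequency in the tag-only sample. The factors were GST-fused human transcription factors from yeast, captured on glutathione beads, DNA-barcoded and pooled with that sample. Pools were incubated with 200 nmole of a random double-stranded 16-mer DNA library in Tris/NaCl/DTT/glycerol buffer at room temperature for 30 min, then washed, crosslinked with 0.1% formaldehyde, proximity-ligated with BsaI/T4 ligase (1 h, 37 °C), PCR-amplified and sequenced on an Illumina NextSeq500.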
# GABPA = biological target: T2, GABPA (Homo sapiens, UniProt Q06546 1-454)
# T2 sequence: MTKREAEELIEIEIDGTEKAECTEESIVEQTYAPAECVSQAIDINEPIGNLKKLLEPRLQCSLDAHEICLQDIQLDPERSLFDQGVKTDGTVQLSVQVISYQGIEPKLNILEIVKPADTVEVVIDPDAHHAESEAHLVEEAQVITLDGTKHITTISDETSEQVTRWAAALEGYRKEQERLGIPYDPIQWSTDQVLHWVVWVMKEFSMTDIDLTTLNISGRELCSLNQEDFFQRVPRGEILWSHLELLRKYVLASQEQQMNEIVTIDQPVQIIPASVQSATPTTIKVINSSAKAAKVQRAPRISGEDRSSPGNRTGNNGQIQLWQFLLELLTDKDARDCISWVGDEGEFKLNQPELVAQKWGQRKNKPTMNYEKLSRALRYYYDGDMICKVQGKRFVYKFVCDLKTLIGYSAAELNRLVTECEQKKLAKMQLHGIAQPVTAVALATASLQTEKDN
# Summary of the method: as §1
# SPIB = SPIB (Homo sapiens, UniProt Q01892 1-262)
# Chain of SPIB (Q01892 whole entry): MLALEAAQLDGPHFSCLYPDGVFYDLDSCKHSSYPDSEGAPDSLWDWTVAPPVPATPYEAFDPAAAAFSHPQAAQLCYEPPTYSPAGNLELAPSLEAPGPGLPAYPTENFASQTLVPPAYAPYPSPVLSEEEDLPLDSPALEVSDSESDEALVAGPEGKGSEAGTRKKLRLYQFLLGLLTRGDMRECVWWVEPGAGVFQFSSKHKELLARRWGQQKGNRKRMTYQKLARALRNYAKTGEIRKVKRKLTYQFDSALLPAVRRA
# Summary of the method: as §1
# ETV5 = ETV5 (Homo sapiens, UniProt P41161 1-510)
# Chain of ETV5 (P41161 whole entry): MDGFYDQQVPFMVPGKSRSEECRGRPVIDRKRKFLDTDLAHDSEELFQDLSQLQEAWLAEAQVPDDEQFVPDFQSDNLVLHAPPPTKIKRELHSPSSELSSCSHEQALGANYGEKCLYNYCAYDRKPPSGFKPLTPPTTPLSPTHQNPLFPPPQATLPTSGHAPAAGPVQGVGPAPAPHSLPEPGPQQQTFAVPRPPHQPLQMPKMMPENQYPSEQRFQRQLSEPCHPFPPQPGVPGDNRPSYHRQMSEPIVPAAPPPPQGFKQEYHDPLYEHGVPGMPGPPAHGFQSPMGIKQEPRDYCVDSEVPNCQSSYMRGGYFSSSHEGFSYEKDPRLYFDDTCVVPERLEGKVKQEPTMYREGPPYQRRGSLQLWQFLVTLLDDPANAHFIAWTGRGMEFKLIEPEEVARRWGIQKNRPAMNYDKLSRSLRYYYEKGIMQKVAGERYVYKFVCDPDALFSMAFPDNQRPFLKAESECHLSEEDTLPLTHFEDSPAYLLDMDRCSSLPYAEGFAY
# Summary of the method: as §1
# ELK4 = biological target: T3, ELK4 (Homo sapiens, UniProt P28324-2 1-405)
# T3 sequence: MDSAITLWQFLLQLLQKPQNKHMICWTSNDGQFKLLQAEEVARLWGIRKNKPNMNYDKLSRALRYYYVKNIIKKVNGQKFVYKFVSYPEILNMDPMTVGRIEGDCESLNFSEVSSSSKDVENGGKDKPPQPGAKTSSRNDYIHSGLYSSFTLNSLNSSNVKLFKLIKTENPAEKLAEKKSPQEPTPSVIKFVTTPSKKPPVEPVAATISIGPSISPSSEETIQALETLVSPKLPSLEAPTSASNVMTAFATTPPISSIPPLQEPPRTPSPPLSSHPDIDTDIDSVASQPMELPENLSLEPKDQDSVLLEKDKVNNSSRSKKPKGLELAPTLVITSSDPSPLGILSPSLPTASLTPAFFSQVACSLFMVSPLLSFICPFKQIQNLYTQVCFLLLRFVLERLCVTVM
# Summary of the method: as §1
# ETV2 = biological target: T4, ETV2 (Homo sapiens, UniProt O00321 1-342)
# T4 sequence: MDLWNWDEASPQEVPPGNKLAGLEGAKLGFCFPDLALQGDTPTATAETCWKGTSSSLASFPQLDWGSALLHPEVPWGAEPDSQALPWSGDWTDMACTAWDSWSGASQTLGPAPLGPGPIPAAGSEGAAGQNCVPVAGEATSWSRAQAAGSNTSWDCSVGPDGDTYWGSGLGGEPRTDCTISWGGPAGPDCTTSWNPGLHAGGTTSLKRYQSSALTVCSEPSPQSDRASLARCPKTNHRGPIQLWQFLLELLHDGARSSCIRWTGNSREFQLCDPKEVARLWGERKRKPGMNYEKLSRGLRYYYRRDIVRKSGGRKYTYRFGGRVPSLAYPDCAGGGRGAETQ
# Summary of the method: as §1
# ELF3 = biological target: T5, ELF3 (Homo sapiens, UniProt P78545 1-371)
# T5 sequence: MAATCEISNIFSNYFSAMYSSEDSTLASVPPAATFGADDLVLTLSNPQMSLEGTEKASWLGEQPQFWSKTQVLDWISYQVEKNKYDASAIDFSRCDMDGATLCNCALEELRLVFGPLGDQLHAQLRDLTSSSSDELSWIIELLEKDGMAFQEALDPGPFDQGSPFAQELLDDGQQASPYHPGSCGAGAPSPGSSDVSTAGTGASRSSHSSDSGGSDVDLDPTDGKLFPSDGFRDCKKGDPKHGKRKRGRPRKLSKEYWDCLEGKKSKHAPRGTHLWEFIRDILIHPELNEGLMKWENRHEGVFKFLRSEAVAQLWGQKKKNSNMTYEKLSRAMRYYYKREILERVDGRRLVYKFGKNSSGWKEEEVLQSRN
# Summary of the method: as §1
# ETV1 = ETV1 (Homo sapiens, UniProt P50549 1-477)
# Chain of ETV1 (P50549 whole entry): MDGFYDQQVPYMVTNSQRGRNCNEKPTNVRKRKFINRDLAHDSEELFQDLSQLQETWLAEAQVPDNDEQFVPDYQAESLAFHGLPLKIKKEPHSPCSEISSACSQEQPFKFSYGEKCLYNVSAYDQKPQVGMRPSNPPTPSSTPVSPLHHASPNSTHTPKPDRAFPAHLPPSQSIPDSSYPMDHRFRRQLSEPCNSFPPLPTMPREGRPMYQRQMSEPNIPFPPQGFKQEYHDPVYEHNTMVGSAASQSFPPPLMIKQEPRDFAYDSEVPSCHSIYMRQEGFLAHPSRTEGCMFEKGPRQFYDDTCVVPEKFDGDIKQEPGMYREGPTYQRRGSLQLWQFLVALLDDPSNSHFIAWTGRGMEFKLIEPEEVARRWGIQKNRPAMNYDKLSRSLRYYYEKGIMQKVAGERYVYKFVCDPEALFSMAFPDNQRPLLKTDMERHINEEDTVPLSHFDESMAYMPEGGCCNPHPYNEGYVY
# Summary of the method: as §1
# ETV3L = biological target: T6, ETV3L (Homo sapiens, UniProt Q6ZN32 1-361)
# T6 sequence: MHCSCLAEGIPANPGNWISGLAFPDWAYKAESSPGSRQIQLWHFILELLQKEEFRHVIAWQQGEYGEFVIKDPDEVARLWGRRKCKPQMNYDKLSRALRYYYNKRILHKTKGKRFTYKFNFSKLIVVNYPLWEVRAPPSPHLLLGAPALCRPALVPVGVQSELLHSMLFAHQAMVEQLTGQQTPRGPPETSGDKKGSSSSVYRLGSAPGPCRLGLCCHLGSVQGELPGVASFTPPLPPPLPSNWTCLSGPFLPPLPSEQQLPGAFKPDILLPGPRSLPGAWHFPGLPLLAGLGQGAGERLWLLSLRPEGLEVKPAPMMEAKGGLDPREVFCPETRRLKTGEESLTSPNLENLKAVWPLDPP
# Summary of the method: as §1
# ETS2 = biological target: T7, ETS2 (Homo sapiens, UniProt P15036 1-469)
# T7 sequence: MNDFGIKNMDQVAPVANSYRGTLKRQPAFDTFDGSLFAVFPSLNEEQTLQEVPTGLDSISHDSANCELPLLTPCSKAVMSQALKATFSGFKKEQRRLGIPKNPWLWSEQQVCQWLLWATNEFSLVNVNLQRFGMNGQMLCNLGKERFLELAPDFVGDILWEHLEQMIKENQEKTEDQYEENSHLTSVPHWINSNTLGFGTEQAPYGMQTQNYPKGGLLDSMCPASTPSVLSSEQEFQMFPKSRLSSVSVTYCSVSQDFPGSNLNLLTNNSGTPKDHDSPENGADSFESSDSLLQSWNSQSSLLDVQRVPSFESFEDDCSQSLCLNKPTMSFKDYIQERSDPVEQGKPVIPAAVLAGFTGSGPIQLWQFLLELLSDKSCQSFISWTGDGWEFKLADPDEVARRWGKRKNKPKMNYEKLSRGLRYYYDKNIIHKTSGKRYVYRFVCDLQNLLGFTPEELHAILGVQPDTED
# Summary of the method: as §1
# SPDEF = biological target: T8, SPDEF (Homo sapiens, UniProt O95238 1-335)
# T8 sequence: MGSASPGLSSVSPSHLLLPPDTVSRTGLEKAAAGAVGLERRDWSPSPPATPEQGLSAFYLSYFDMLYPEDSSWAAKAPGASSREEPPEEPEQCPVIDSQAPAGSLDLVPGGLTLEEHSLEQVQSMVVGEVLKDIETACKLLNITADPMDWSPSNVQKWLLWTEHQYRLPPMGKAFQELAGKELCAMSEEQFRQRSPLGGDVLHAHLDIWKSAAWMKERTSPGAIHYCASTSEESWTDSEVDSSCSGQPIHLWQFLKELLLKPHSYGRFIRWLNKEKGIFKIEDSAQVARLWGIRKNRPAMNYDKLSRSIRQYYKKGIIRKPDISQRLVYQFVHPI
# Summary of the method: as §1
# ETV7 = biological target: T9, ETV7 (Homo sapiens, UniProt Q9Y603 1-341)
# T9 sequence: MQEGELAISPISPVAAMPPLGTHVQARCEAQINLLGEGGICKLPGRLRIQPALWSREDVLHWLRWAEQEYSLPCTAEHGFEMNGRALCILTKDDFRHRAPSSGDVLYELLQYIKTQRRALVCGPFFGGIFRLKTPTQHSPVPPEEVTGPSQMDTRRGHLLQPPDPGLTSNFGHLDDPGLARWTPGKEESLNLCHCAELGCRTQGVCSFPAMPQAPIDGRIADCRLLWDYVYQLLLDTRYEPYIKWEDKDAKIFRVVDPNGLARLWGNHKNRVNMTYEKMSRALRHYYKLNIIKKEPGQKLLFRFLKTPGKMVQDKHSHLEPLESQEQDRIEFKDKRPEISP
# Summary of the method: as §1
# ETV3 = biological target: T10, ETV3 (Homo sapiens, UniProt P41162-2 1-143)
# T10 sequence: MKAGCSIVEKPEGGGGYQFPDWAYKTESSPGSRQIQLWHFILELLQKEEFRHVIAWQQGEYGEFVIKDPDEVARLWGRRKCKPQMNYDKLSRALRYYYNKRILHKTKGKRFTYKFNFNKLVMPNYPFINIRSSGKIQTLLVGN
# Summary of the method: as §1
# ETV6 = ETV6 (Homo sapiens, UniProt P41212 1-452)
# Chain of ETV6 (P41212 whole entry): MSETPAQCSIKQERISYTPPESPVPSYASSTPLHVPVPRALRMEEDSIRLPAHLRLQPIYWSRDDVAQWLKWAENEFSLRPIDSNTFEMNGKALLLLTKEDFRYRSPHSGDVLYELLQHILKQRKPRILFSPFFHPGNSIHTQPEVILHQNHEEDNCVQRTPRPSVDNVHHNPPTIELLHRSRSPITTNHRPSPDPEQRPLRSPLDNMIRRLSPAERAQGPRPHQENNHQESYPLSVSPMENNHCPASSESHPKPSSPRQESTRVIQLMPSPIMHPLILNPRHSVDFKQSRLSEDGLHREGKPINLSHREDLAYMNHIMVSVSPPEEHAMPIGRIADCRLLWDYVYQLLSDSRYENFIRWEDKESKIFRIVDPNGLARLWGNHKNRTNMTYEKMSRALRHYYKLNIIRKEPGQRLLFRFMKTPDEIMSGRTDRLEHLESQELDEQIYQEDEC
# Summary of the method: as §1
sequence,measurement,setting,value
CGTTTG,binding signal,ELK1,"1.03 fold enrichment (6-mer frequency, TF over GST control)"
same,binding signal,GABPA,"1.03 fold enrichment (6-mer frequency, TF over GST control)"
same,binding signal,SPIB,"1.06 fold enrichment (6-mer frequency, TF over GST control)"
same,binding signal,ETV5,"1.01 fold enrichment (6-mer frequency, TF over GST control)"
same,binding signal,ELK4,"1.07 fold enrichment (6-mer frequency, TF over GST control)"
same,binding signal,ETV2,"1.16 fold enrichment (6-mer frequency, TF over GST control)"
same,binding signal,ELF3,"1.02 fold enrichment (6-mer frequency, TF over GST control)"
same,binding signal,ETV1,"1.06 fold enrichment (6-mer frequency, TF over GST control)"
same,binding signal,ETV3L,"1 fold enrichment (6-mer frequency, TF over GST control)"
same,binding signal,ETS2,"1.06 fold enrichment (6-mer frequency, TF over GST control)"
same,binding signal,SPDEF,"1.01 fold enrichment (6-mer frequency, TF over GST control)"
same,binding signal,ETV7,"1.21 fold enrichment (6-mer frequency, TF over GST control)"
same,binding signal,ETV3,"1.08 fold enrichment (6-mer frequency, TF over GST control)"
same,binding signal,ETV6,"1.01 fold enrichment (6-mer frequency, TF over GST control)"
